Results filed as inconclusive are left out. Calls of active or inactive are those of the source. How the source made its calls: active means hit-call score of the fitted dose curve at least 0.9, where 1 is the maximum; inconclusive means response in the unintended direction; inactive means score below 0.9.
Columns and labels:
[1] = target: human p21 Activated Kinase 4 (PAK4), PAK4 (gene 10298) (UniProt O96013); assay: NVS_ENZ_hPAK4: NovaScreen (NVS) Enzymatic Assay for human p21 Activated Kinase 4 (PAK4) (AID 2283189)
Method in brief: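 Extracted PAK4 enzyme activity read by fluorescence with mobility-shift separation 1 h after chemical addition. Duplicate single-concentration screen at 25 uM, DMSO as negative control.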

[2] = target: Mitogen-activated protein kinase 3 (Homo sapiens) (UniProt P27361); assay: NVS_ENZ_hMAPK3: NovaScreen (NVS) Enzymatic Assay for human Mitogen-Activated Protein Kinase 3 (MAPK 3) (AID 2283177)
Method in brief: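 Chemicals were first tested in duplicate at 25 uM, with hits re-run as concentration series (max 50 uM). Recombinant enzyme activity, measured 1 h post-dose in a cell-free format, was read by fluorescence/mobility shift relative to DMSO.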

[3] = target: human Phosphodiesterase 4A1 (PDE4A1), PDE4A (gene 5141) (UniProt P27815); assay: NVS_ENZ_hPDE4A1: NovaScreen (NVS) Enzymatic Assay for human Phosphodiesterase 4A1 (PDE4A1) (AID 2283191)
Method in brief: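 Fluorescent substrate turnover by recombinant PDE4A1 read after 1 h by mobility-shift separation. Primary duplicate screen at 25 uM; hits retested in concentration series with a 50 uM maximum, relative to DMSO.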

[4] = target: human Phosphodiesterase 5 (PDE5), PDE5A (gene 8654) (UniProt O76074); assay: NVS_ENZ_hPDE5: NovaScreen (NVS) Enzymatic Assay for human Phosphodiesterase 5 (PDE5) (AID 2283194)
Method in brief: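 Screening began in duplicate at 25 uM, with actives taken into concentration-response. Enzyme activity of recombinant PDE5 toward its substrate was measured at 1 h by fluorescence mobility-shift detection, relative to DMSO controls.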

[5] = target: human Matrix Metalloproteinase-1 (MMP1), MMP1 (gene 4312) (UniProt P03956); assay: NVS_ENZ_hMMP1: NovaScreen (NVS) Enzymatic Assay for human Matrix Metalloproteinase-1 (MMP1) (AID 2283181)
Method in brief: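 Cell-free fluorescent substrate assay of human MMP1, read after 1 h. A single 25 uM duplicate screen was followed by concentration series to a maximum of 50 uM for actives meeting threshold; inhibition analysed against DMSO baseline.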

[6] = target: human Matrix Metalloproteinase-3 (MMP3), MMP3 (gene 4314) (UniProt P08254); assay: NVS_ENZ_hMMP3: NovaScreen (NVS) Enzymatic Assay for human Matrix Metalloproteinase-3 (MMP3) (AID 2283185)
Method in brief: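 Fluorescent substrate turnover by recombinant MMP3 read after 1 h, signal loss scored against DMSO. Compounds first run in duplicate at 25 uM single dose, then actives confirmed by concentration series.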

[7] = target: human Janus Kinase 2 (Jak2), JAK2 (gene 3717) (UniProt O60674); assay: NVS_ENZ_hJak2: NovaScreen (NVS) Enzymatic Assay for human Janus Kinase 2 (Jak2) (AID 2283169)
Method in brief: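 Single-point duplicate screen at 25 uM, with hits run in concentration series to a 50 uM top dose. Substrate-product separation by mobility shift with fluorescence detection, 1 h post-dosing; DMSO baseline.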

[8] = target: human Matrix Metalloproteinase-2 (MMP2), MMP2 (gene 4313) (UniProt P08253); assay: NVS_ENZ_hMMP2: NovaScreen (NVS) Enzymatic Assay for human Matrix Metalloproteinase-2 (MMP2) (AID 2283184)
Method in brief: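 Compounds first screened in duplicate at a single 25 uM, with actives followed up in concentration series. Recombinant human MMP2 cleaves a fluorogenic substrate; fluorescence taken at 1 h, inhibition fitted relative to DMSO.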

[9] = target: human MET Proto-Oncogene, Receptor Tyrosine Kinase (MET), MET (gene 4233) (UniProt P08581); assay: NVS_ENZ_hMet: NovaScreen (NVS) Enzymatic Assay for human MET Proto-Oncogene, Receptor Tyrosine Kinase (MET) (AID 2283180)
Method in brief: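 Hits from a 25 uM duplicate screen were retested in concentration series up to 50 uM. Enzyme activity was measured by fluorescence after electrophoretic separation of product from substrate, 1 h after compound addition, relative to DMSO.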

[10] = target: human Matrix Metalloproteinase-7 (MMP7), MMP7 (gene 4316) (UniProt P09237); assay: NVS_ENZ_hMMP7: NovaScreen (NVS) Enzymatic Assay for human Matrix Metalloproteinase-7 (MMP7) (AID 2283183)
Method in brief: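 Compounds first tested at 25 uM in duplicate, then at up to 50 uM in concentration series if active. Protease activity measured by fluorescence intensity 1 h after dosing, with fitting relative to DMSO.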

[11] = target: human MAP Kinase-Activated Protein Kinase 2 (MAPKAPK2), MAPKAPK2 (gene 9261) (UniProt P49137); assay: NVS_ENZ_hMAPKAPK2: NovaScreen (NVS) Enzymatic Assay for human MAP Kinase-Activated Protein Kinase 2 (MAPKAPK2) (AID 2283178)
Method in brief: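 Chemicals screened in duplicate at 25 uM, then to 50 uM top concentration in concentration-response, against recombinant human MAPKAPK2; substrate conversion read 1 hr post-dosing by fluorescence after electrophoretic mobility-shift separation, loss-of-signal relative to DMSO.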

[12] = target: human IkappaB Kinase alpha (IKKa), CHUK (gene 1147) (UniProt O15111); assay: NVS_ENZ_hIKKa: NovaScreen (NVS) Enzymatic Assay for human IkappaB Kinase alpha (IKKa) (AID 2283167)
Method in brief: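 Compounds first run in duplicate at 25 uM, those meeting threshold (e.g. 30% inhibition) retested to maximum 50 uM. Enzyme activity of recombinant IKKa measured by fluorescence with electrophoretic mobility shift separation, 1 hour post-dosing, DMSO baseline.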

[13] = target: human Mitogen- and Stress-activated Protein Kinase-1 (Msk1), RPS6KA5 (gene 9252) (UniProt O75582); assay: NVS_ENZ_hMsk1: NovaScreen (NVS) Enzymatic Assay for human Mitogen- and Stress-activated Protein Kinase-1 (Msk1) (AID 2283187)
Method in brief: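 Chemicals first run in duplicate at 25 uM, with actives followed up in singleton concentration series to 50 uM maximum. Enzyme activity came from substrate/product mobility-shift separation with fluorescence detection after 1 h incubation of the recombinant protein.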

[14] = target: human NIMA (Never In Mitosis Gene A)-Related Kinase 2 (NEK2), NEK2 (gene 4751) (UniProt P51955); assay: NVS_ENZ_hNEK2: NovaScreen (NVS) Enzymatic Assay for human NIMA (Never In Mitosis Gene A)-Related Kinase 2 (NEK2) (AID 2283188)
Method in brief: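 Compounds were first screened in duplicate at 25 uM, with actives followed up in concentration series. Recombinant NEK2 activity, cell-free, was read 1 h after dosing by fluorescence intensity after mobility-shift separation. Signal loss was scored against DMSO.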

[15] = target: cAMP-dependent protein kinase catalytic subunit alpha (Homo sapiens) (UniProt P17612); assay: NVS_ENZ_hPKA: NovaScreen (NVS) Enzymatic Assay for human Protein Kinase A (PKA) (AID 2283192)
Method in brief: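 Cell-free kinase activity read by fluorescence after mobility-shift separation of substrate and product, 1 h post-dosing. Single-concentration duplicate screen (25 uM) preceded singleton concentration series (top 50 uM); loss of signal versus DMSO.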

[16] = target: human Matrix Metalloproteinase-9 (MMP9), MMP9 (gene 4318) (UniProt P14780); assay: NVS_ENZ_hMMP9: NovaScreen (NVS) Enzymatic Assay for human Matrix Metalloproteinase-9 (MMP9) (AID 2283190);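 further: cell-free recombinant MMP9 protease activity read by fluorescent substrate signal; active means inhibition seen as loss of fluorescence signal versus DMSO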
Method in brief: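 Inhibition was scored as loss of fluorescence signal against DMSO controls. The recombinant protease was exposed to chemicals for 1 hour before reading; initial testing used 25 uM in duplicate.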

[17] = target: human Mitogen-Activated Protein Kinase 1 (MAPK 1), MAPK1 (gene 5594) (UniProt P28482); assay: NVS_ENZ_hMAPK1: NovaScreen (NVS) Enzymatic Assay for human Mitogen-Activated Protein Kinase 1 (MAPK 1) (AID 2283175)
Method in brief: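 Cell-free recombinant human MAPK1 enzymatic assay, fluorescence/electrophoretic mobility shift read at 1 h; loss of signal vs DMSO. Primary screen in duplicate at 25 uM; actives (e.g. ≥30% inhibition) run as concentration-response up to 50 uM.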

[18] = target: human Phosphodiesterase 10 (PDE10), PDE10A (gene 10846) (UniProt Q9Y233); assay: NVS_ENZ_hPDE10: NovaScreen (NVS) Enzymatic Assay for human Phosphodiesterase 10 (PDE10) (AID 2283195)
Method in brief: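 Fluorescence readout after mobility-shift separation of substrate and product, 1 h reaction with recombinant human enzyme. Single-concentration duplicates at 25 uM, then concentration-response up to 50 uM for chemicals reaching threshold; DMSO baseline.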

[19] = target: human c-Jun N-terminal Kinases (JNK2), MAPK9 (gene 5601) (UniProt P45984); assay: NVS_ENZ_hJNK2: NovaScreen (NVS) Enzymatic Assay for human c-Jun N-terminal Kinases (JNK2) (AID 2283171)
Method in brief: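 Chemicals first tested in duplicate at 25 uM, then in singleton concentration series up to 50 uM, against extracted JNK2 enzyme. Activity loss read by fluorescence with mobility-shift separation 1 h post-dose; DMSO baseline.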

[20] = target: Collagenase 3 (Homo sapiens) (UniProt P45452); assay: NVS_ENZ_hMMP13: NovaScreen (NVS) Enzymatic Assay for human Matrix Metalloproteinase-13 (MMP13) (AID 2283182)
Method in brief: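 Recombinant MMP13 cleaving fluorescent substrate, cell-free, measured 1 h after dosing. Primary duplicate screen at 25 uM; actives tested in concentration-response up to 50 uM; loss of signal relative to DMSO.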

Sequence of human Janus Kinase 2 (Jak2), JAK2 (gene 3717) (O60674 whole entry, looked up): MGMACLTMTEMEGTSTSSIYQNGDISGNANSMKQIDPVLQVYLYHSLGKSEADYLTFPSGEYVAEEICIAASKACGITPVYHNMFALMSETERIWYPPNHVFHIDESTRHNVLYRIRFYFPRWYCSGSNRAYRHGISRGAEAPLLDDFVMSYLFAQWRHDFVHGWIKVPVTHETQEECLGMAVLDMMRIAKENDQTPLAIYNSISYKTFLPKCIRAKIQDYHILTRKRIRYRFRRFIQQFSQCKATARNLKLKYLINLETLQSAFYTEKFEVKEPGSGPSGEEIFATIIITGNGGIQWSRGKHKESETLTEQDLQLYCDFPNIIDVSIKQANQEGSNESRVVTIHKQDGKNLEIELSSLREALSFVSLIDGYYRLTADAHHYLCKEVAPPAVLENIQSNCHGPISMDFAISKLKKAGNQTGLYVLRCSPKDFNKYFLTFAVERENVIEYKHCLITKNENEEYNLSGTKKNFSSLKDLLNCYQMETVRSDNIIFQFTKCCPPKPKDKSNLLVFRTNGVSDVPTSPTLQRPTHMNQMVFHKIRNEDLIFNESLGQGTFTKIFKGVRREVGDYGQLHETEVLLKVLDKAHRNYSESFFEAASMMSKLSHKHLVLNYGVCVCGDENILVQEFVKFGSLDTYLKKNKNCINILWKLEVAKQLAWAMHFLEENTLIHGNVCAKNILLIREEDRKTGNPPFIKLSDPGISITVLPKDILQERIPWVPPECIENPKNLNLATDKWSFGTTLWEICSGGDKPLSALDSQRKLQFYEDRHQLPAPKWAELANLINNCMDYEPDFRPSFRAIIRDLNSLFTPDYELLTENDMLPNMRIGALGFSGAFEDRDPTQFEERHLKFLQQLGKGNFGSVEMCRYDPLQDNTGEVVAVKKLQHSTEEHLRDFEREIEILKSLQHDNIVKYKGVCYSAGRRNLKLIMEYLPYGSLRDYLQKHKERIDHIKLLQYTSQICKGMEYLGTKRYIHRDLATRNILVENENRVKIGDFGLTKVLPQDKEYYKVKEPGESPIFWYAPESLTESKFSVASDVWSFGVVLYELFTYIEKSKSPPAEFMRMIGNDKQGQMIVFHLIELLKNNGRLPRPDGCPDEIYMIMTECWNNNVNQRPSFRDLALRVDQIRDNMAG
Sequence of human c-Jun N-terminal Kinases (JNK2), MAPK9 (gene 5601) (P45984 whole entry, looked up): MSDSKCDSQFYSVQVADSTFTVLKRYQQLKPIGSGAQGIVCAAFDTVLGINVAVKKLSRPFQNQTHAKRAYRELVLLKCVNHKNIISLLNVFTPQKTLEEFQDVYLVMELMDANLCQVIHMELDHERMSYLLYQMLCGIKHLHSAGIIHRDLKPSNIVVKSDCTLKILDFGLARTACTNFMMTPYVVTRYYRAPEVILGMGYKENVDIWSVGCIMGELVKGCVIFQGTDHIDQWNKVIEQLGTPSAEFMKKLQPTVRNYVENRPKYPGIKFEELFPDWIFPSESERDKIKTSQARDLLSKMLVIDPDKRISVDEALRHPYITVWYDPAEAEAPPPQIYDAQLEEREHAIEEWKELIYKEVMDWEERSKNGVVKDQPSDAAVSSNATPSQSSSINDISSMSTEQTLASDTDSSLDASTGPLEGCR
Sequence of human MET Proto-Oncogene, Receptor Tyrosine Kinase (MET), MET (gene 4233) (P08581 whole entry, looked up): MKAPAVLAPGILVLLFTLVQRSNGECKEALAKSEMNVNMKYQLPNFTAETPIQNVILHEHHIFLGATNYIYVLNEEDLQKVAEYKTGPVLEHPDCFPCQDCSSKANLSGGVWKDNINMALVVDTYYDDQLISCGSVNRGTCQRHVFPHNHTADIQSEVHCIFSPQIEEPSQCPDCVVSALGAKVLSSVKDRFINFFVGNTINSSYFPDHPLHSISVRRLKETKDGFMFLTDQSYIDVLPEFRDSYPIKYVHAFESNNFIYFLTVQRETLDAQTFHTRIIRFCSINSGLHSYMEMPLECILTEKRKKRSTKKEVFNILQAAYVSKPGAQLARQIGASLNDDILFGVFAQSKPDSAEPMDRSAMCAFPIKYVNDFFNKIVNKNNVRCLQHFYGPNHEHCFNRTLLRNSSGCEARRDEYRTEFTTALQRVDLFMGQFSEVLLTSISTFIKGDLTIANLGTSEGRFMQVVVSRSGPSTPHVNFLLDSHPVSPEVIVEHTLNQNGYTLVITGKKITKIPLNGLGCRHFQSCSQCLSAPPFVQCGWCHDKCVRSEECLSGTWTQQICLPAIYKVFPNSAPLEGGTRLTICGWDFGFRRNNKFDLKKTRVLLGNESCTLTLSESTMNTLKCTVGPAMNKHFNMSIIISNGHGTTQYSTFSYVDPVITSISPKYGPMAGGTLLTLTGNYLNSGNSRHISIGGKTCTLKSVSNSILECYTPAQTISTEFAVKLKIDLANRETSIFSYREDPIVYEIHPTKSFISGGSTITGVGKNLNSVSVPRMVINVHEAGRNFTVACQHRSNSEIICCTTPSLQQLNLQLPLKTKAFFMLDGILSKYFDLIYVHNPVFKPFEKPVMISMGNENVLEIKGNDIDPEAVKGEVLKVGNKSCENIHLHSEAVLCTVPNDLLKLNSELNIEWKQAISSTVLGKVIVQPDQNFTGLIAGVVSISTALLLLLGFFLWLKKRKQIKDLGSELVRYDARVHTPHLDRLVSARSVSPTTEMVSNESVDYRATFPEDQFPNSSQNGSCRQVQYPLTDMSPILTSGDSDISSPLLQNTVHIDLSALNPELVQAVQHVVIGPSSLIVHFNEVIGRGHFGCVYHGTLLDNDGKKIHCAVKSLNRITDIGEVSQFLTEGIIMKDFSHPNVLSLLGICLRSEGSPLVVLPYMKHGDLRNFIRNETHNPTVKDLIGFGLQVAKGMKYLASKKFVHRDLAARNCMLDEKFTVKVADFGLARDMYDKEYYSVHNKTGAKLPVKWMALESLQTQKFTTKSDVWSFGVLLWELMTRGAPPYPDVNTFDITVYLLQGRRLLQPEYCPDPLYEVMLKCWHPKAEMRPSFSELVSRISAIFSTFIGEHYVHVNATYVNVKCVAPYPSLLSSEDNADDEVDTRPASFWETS
Sequence of human p21 Activated Kinase 4 (PAK4), PAK4 (gene 10298) (O96013 whole entry, looked up): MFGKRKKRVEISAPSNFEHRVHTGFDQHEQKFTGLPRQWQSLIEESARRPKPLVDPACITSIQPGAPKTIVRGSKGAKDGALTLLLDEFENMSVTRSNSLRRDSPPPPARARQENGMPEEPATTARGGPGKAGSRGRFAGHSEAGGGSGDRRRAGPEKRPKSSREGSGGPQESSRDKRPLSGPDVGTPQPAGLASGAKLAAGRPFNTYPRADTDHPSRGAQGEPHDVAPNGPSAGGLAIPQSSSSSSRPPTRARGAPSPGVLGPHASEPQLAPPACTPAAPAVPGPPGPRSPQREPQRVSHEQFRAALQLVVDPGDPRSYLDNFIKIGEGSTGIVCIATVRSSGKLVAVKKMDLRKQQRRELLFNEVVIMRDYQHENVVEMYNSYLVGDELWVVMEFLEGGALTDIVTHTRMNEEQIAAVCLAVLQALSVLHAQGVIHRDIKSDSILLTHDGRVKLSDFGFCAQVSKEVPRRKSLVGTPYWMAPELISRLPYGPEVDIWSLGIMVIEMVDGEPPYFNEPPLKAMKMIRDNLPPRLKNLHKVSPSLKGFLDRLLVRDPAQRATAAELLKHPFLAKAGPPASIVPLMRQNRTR
Sequence of human Mitogen- and Stress-activated Protein Kinase-1 (Msk1), RPS6KA5 (gene 9252) (O75582 whole entry, looked up): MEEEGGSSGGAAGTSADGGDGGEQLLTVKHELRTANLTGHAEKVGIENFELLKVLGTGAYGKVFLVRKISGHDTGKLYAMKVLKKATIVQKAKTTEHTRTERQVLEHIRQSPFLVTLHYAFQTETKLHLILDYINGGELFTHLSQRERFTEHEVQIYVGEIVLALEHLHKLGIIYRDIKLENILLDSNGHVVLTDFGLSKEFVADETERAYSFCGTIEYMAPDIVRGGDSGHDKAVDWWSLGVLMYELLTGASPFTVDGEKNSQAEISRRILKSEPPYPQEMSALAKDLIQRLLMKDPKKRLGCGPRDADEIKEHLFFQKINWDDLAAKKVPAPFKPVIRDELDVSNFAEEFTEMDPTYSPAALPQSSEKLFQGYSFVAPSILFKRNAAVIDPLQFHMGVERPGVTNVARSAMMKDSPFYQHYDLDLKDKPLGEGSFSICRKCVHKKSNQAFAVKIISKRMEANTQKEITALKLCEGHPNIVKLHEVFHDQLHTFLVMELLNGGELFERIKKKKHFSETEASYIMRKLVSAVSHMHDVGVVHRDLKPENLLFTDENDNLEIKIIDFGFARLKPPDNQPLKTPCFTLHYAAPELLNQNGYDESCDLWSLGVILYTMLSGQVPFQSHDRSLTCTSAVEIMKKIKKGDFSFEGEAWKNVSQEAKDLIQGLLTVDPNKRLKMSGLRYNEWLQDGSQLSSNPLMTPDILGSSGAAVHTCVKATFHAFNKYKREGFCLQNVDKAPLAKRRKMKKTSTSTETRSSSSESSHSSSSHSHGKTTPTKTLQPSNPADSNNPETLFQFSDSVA
Sequence of human Matrix Metalloproteinase-1 (MMP1), MMP1 (gene 4312) (P03956 whole entry, looked up): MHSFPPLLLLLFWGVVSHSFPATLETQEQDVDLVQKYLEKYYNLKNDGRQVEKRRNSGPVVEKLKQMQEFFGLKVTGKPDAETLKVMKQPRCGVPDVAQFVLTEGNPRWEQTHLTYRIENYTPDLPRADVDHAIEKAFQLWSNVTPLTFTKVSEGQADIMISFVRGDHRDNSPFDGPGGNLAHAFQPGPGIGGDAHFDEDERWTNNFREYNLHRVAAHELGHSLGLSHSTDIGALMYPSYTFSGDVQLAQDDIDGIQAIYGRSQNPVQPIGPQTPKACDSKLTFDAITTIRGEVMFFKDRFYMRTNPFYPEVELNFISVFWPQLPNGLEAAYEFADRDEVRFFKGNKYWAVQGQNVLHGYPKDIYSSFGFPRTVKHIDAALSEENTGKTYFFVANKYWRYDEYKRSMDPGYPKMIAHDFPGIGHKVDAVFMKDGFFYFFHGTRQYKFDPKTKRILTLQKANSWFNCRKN
Sequence of human Matrix Metalloproteinase-7 (MMP7), MMP7 (gene 4316) (P09237 whole entry, looked up): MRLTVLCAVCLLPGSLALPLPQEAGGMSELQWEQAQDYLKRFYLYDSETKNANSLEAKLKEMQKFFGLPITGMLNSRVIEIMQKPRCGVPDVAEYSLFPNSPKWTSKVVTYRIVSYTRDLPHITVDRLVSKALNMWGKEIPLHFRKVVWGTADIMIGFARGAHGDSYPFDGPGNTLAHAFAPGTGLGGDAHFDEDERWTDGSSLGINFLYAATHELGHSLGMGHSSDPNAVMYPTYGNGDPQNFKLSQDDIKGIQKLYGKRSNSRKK

ClC1=C(Cl)[C@]2(Cl)[C@@H]3[C@H]4C[C@H]([C@@H]5O[C@H]45)[C@@H]3[C@@]1(Cl)C2(Cl)Cl
outcome [1]: inactive

ClC1=C(Cl)[C@]2(Cl)[C@@H]3[C@@H](Cl)[C@H]4O[C@H]4[C@@H]3C1(Cl)C2(Cl)Cl
outcome [2]: inactive

Cc1cccc(C)c1N
outcome [2]: inactive

CCCN(CCC)N=O
outcome [3]: inactive
outcome [4]: inactive

O=C(O)C(F)(F)C(F)(F)C(F)(F)C(F)(F)C(F)(F)C(F)(F)C(F)(F)C(F)(F)C(F)(F)F
outcome [5]: inactive
AC50 [6]: 12.5 µM (active)

Clc1ccc(C(c2ccccc2Cl)C(Cl)(Cl)Cl)cc1 (configuration not stated)
outcome [7]: inactive

O=NN(c1ccccc1)c1ccccc1
outcome [5]: inactive
outcome [8]: inactive

Cc1ccccc1[N+](=O)[O-]
outcome [9]: inactive

Oc1ccc(C(c2ccc(O)cc2)(C(F)(F)F)C(F)(F)F)cc1
AC50 [5]: 5.26 µM (active)
outcome [10]: inactive

N#Cc1ccc(N(CC(N)=O)CC(F)(F)F)cc1C(F)(F)F
outcome [4]: inactive

CCOCCOC(C)=O
outcome [11]: inactive

O=C(O)C(F)(F)C(F)(F)C(F)(F)C(F)(F)C(F)(F)C(F)(F)C(F)(F)C(F)(F)F
outcome [12]: inactive
outcome [9]: inactive
outcome [13]: inactive
AC50 [14]: 40.7 µM (active)
outcome [15]: inactive
outcome [4]: inactive

Sc1ccccc1
AC50 [16]: 4.12 µM (active)

C[C@]12CCC(=O)C=C1CC[C@@H]1[C@@H]2CC[C@]2(C)C(=O)CC[C@@H]12
AC50 [4]: 12.3 µM (active)

CC(C)(c1ccccc1)c1ccc(O)cc1
AC50 [5]: 10.5 µM (active)

ClC(Cl)=C(c1ccc(Cl)cc1)c1ccc(Cl)cc1
outcome [4]: inactive

O=S(=O)(O)C(F)(F)C(F)(F)C(F)(F)C(F)(F)C(F)(F)C(F)(F)F
outcome [12]: inactive
outcome [7]: inactive
outcome [17]: inactive
outcome [2]: inactive
outcome [11]: inactive
outcome [10]: inactive
outcome [3]: inactive
outcome [4]: inactive
outcome [18]: inactive

Oc1c(Cl)c(Cl)c(Cl)c(Cl)c1Cl
outcome [4]: inactive

O=C(N[C@H]1CN2CCC1CC2)c1cc2ccoc2cn1
outcome [10]: inactive

CO/C=C(/C(=O)OC)c1ccccc1COc1cccc(C(F)(F)F)n1
outcome [6]: inactive
outcome [16]: inactive

CCSC(=O)N(CC)C1CCCCC1
outcome [13]: inactive

Cc1ccc(O)c(C)c1
outcome [9]: inactive
AC50 [4]: 37.4 µM (active)

O=C(O)C(F)(F)C(F)(F)C(F)(F)C(F)(F)C(F)(F)F
outcome [7]: inactive
outcome [19]: inactive
outcome [10]: inactive
outcome [18]: inactive

Cc1cccc([N+](=O)[O-])c1
outcome [2]: inactive

CCNc1nc(NC(C)C)nc(SC)n1
outcome [17]: inactive
AC50 [3]: 2.15 µM (active)
AC50 [4]: 17.4 µM (active)

CCCCCCCCCC[N+](C)(C)CCCCCCCCCC
outcome [5]: inactive
outcome [20]: inactive

Cc1cc2c3c(c1)C(c1ccccc1)=N[C@@H](NC(=O)c1ccncc1)C(=O)N3CC2
outcome [7]: inactive
AC50 [3]: 1.36 µM (active)
AC50 [4]: 3.87 µM (active)
AC50 [18]: 5.66 µM (active)

CN(C)CCO
outcome [1]: inactive

CCCCCCCCCc1ccc(O)cc1
outcome [16]: inactive

CC#Cc1cc(C)nc(Nc2ccccc2)n1
outcome [2]: inactive

c1cc2ccc3cccc4ccc(c1)c2c34
outcome [14]: inactive

CC(C)C(=O)OCC(C)(C)C(OC(=O)C(C)C)C(C)C (configuration not stated)
outcome [7]: inactive
outcome [19]: inactive
outcome [2]: inactive
outcome [11]: inactive
outcome [8]: inactive
outcome [16]: inactive
outcome [4]: inactive
outcome [18]: inactive

CC1=C2C[C@H]3[C@@H](CC=C4C[C@@H](O)CC[C@@]43C)[C@@H]2CC[C@]12O[C@@H]1C[C@H](C)CN[C@H]1[C@H]2C
outcome [19]: inactive
outcome [2]: inactive
outcome [11]: inactive
outcome [9]: inactive
AC50 [13]: 19 µM (active)
outcome [1]: inactive
outcome [3]: inactive
outcome [15]: inactive
outcome [18]: inactive

CCC(C)(c1ccc(O)cc1)c1ccc(O)cc1
outcome [4]: inactive
